# From PubChem BioAssay AID686928 (Broad Institute, 2013)
# Results with a measured potency or affinity are listed apart. Values without a mark were called inactive. Calls of active or inactive are those of the source. The rule behind the calls is not given here.
# Assay: HeLa cell cytotoxicity, dose response, cytotoxicity control, 24 h, plate reader, dry powder (AID 686928)
# Conditions: series mostly up to 80 µM; activity change, negative = cytotoxicity: at the top concentration
SMILES,"activity change, negative = cytotoxicity",outcome
O=C(Nc1nnc(-c2cccnc2)o1)C1CCCCC1,5.91% [at 100 µM],
Cn1nc(NC(=O)c2ccco2)c2cc3ccccc3nc21,-0.497%,
O=C(Nc1nnc(-c2ccncc2)o1)C1CCC1,2.42% [at 100 µM],
Cc1ccc2cc3c(NC(=O)c4ccccn4)nn(C)c3nc2c1,10.8% [at 100 µM],
NC(=O)c1ccccc1Nc1cccc(Cl)c1,-29.1%,
O=C(Nc1nnc(-c2ccc3c(c2)CCCC3)o1)C1CCC1,-27%,
COC(=O)c1ccccc1Nc1cccc(Cl)c1,-12.2%,
COc1ccc(-c2nnc(NC(=O)C3CCCCC3)o2)cc1,-9.23% [at 100 µM],
Cn1nc(NC(=O)c2ccco2)c2cc3ccc(C(C)(C)C)cc3nc21,-74.1% [at 100 µM],
O=C(CC1CCCCC1)Nc1nnc(-c2ccc3c(c2)CCCC3)o1,-4.33% [at 35 µM],
Cc1cc(F)c2cc3c(NC(=O)c4ccco4)nn(C)c3nc2c1,2.86% [at 100 µM],
O=C(CC1CCCCC1)Nc1nnc(-c2cccnc2)o1,13%,
O=C1C(=O)N(Cc2ccccc2Cl)c2ccccc21,-5.25%,
O=C(Cc1ccc(-c2ccccc2)cc1)NC1COC1,7.64% [at 100 µM],
CN(C)/C=N/c1nnc(-c2ccc3c(c2)OCCO3)o1,-5.9% [at 100 µM],
O=c1ncn(Cc2ccc(Cl)cc2)c2ccccc12,-6.39%,
COc1cccc(-n2cnc(=O)c3ccccc32)c1,-1.94%,
CCc1nc(=O)c2ccccc2n1-c1cccc(Cl)c1,-1.68%,
COc1ccc2c(=O)ncn(-c3cccc(Cl)c3)c2c1,-1.88%,

SMILES,"activity change, negative = cytotoxicity",outcome
O=C(Nc1nnc(-c2cccc(Cl)c2)o1)C1CCCCC1,-0.512%,
O=C(O)c1ccccc1Nc1cccc(Cl)c1,14%,
O=c1ncn(-c2cc(Cl)cc(Cl)c2)c2ccccc12,-5.54%,
Cc1ccc2c(=O)ncn(-c3cccc(Cl)c3)c2c1,2.63%,
O=C(Nc1nnc(-c2ccccc2Cl)o1)C1CCCCC1,-10.8% [at 100 µM],
CCc1ccc2cc3c(NC(=O)c4ccco4)nn(C)c3nc2c1,-37.8%,
O=C(Nc1nnc(-c2ccc3c(c2)OCCO3)o1)C1CCCCC1,,inactive
O=c1ncn(-c2ccc(Cl)c(Cl)c2)c2ccccc12,-5.87%,
O=C(Nc1nnc(-c2cccnc2)o1)C1CCC1,10.1% [at 100 µM],
C(=N\c1nnc(-c2ccc3c(c2)OCCO3)o1)/c1ccccc1,-8.71% [at 100 µM],
O=c1ncn(-c2ccccc2Cl)c2ccccc12,-5.96%,
O=c1ncn(-c2cccc(Cl)c2)c2cccc(Cl)c12,-3.27%,
Cc1ccc2cc3c(NC(=O)c4ccc(C)o4)nn(C)c3nc2c1,6.38% [at 100 µM],
COc1ccc(S(=O)(=O)Nc2nnc(-c3ccc4c(c3)OCCO4)o2)cc1,3.93% [at 100 µM],
Cc1ccc2cc3c(NC(=O)C4CCCC4)nn(C)c3nc2c1,-8.11%,
Cc1nc(=O)c2ccccc2n1-c1cccc(Cl)c1,1.96%,
O=c1nc(-c2ccccc2)n(-c2cccc(Cl)c2)c2ccccc12,0.608%,
NC(=O)c1ccccc1Nc1ccccc1,-4.82%,
CN1CCC(C(=O)Nc2nnc(-c3ccc4c(c3)OCCO4)o2)CC1,8.1% [at 100 µM],
